Screening data as filed in PubChem.
TGFb SMAD3 inh = qHTS for Inhibitors of TGF-b. actives 1.2% (n = 410,000). AID 588855, 2011. HepG2 CAGA-GFP TGF-b/SMAD3 reporter, GFP fluorescence, 18 h; TGF-beta stimulated, 500 pg/mL final. Potency, µM (doses to about 46.1 µM), for inactives: at the top dose activity, negative = inhibition, hits mostly inhibitors; note: % is set by controls: 0 for no effect and ±100 for the full control effect; nearly all actives have a fitted effect of over 65% in size
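HEPG2 CAGA-GFP reporter cells (1000/well, DMEM with 1% FBS) received compounds, then recombinant TGF-beta at 500 pg/mL final for 18 hours at 37 degrees C. Per-cell GFP summed per well was normalised to unstimulated and stimulated DMSO controls before curve fitting.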
HepG2 tox = qHTS for Inhibitors of TGF-b: Cytotox Counterscreen; Potency, µM (doses to about 46.1 µM), inactives show top-dose activity change, negative = cytotoxicity, hits mostly cytotoxic; actives 0.76% (n = 410,000); HepG2 CAGA-GFP viability, ATP luminescence, 18 h
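CellTiter-Glo luminescence gave cytotoxicity after 18 hours at 37 degrees C. The cells were HepG2 CAGA-GFP in 1% FBS DMEM, stimulated with 500 pg/mL TGF-beta after compound addition. %Activity was normalised to no-cell wells (complete cell-killing) and DMSO (no toxicity), and curves were fitted and classified.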
HT1080 IDH1KD tx = qHTS for induction of synthetic lethality in tumor cells producing 2HG: qHTS for the HT-1080-IDH1KD cell line; Potency, µM (top dose mostly 46.1 µM), inactives show at the top dose activity, negative = toxicity, hits mostly cytotoxic; actives 2% (n = 360,000); HT-1080 IDH1 knockdown viability, ATP luminescence, 48 h; AID 686971, 2013;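 note: 0% = DMSO wells and -100% = cell-free medium wells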
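Knockdown cells (IDH1KD HT-1080) received compounds 2 h after plating at 750 cells/well and were kept 48 h at 37 °C in 5% FBS RPMI. A CellTiter-Glo luminescence read gave % activity for curve fitting.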
DT40 TDP1 no CPT = qHTS for Inhibitors of human tyrosyl-DNA phosphodiesterase 1 (TDP1): qHTS in cells in absence of CPT; DT40 Tdp1-/- hTDP1 cells, no CPT, ATP luminescence, 48 h; Potency, µM (series often up to 46.2 µM), for the others: at the highest dose activity change, negative = growth inhibition, actives largely listed as inhibitors; actives 15% (n = 420,000); note: % is set by controls: 0 for no effect and ±100 for the full control effect; nearly all actives have a fitted effect of over 55% in size
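Stably hTDP1-transfected Tdp1-null chicken DT40 cells were treated with library compounds minus camptothecin and grown for at least 48 hr at 37 °C, after which cellular ATP was quantified by luminescence.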
DT40 TDP1 CPT = qHTS for Inhibitors of human tyrosyl-DNA phosphodiesterase 1 (TDP1): qHTS in cells in presence of CPT; chicken DT40 Tdp1-/-;hTDP1 cells + 20 nM CPT, ATP luminescence, 48 h; Potency, µM (titrated, usually from 46.2 µM), for the others: at the highest dose activity change, negative = growth inhibition, hits mostly inhibitors; actives 12% (n = 420,000); note: % is set by controls: 0 for no effect and ±100 for the full control effect; nearly all actives have a fitted effect of over 55% in size
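Chicken DT40 Tdp1-/- cells complemented with human TDP1, 400 cells/well, exposed to compounds plus 20 nM camptothecin for at least 48 h at 37 C; viability read as ATP content by CellTiter-Glo luminescence.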
HT1080-NT tox = qHTS for induction of synthetic lethality in tumor cells producing 2HG: qHTS for the HT-1080-NT fibrosarcoma cell line; Potency, µM (titrated, usually from 46.1 µM), for the others: at the highest dose activity, negative = less viability, usual class: cytotoxic; AID 686970, 2013; actives 1.6% (n = 360,000); HT-1080-NT fibrosarcoma viability, CellTiter-Glo ATP luminescence, 48 h;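 note: NT is the 2HG producing partner of a matched IDH1 knockdown line; 0% = DMSO-treated cells and -100% = media-only wells without cells; nearly all actives have a fitted effect of over 55% in size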
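750 cells/well, RPMI + 5% FBS; 2 h settle, compound pin-transfer, 48 h at 37 degrees C. CellTiter-Glo 10 min RT, luminescence. Normalized to DMSO and media-only wells.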
The depositor's hits bear a star; ? = inconclusive; / = no result shown; ! = not confirmed by another sample. Rows were chosen to be rich in hits. Some 17% of all compounds tested hit in one or more screens of this group. Calls come from the whole dose curve; as a rule, active = well fitted curve in the direction sought with a large enough effect; inconclusive = small, poorly fitted or top-dose-only effect, or another doubt; inactive = no such curve, though single readings can be large; an effect the other way counts as inactive or inconclusive. Potency is the fitted concentration of half-maximal effect.

SMILES	TGFb SMAD3 inh	HepG2 tox	HT1080 IDH1KD tx	DT40 TDP1 no CPT	DT40 TDP1 CPT	HT1080-NT tox
Cn1cnc([N+](=O)[O-])c1NCc1ccccc1	-10.1%	-21.7%	9.4%	-2.8%	3.2%	18.4%
Cc1ccsc1C(=O)N(CC(C)C)c1c(N)n(Cc2ccccc2)c(=O)[nH]c1=O	6.0%	-1.3%	-12.6%	-9.3%	1.8%	-4.0%
Cc1ccc(S(=O)(=O)N2CCC(C(=O)Nc3ncccc3O)CC2)cc1	4.6%	4.6%	1.3%	15.8%	13.6%	-0.6%
C[C@H](NC(=O)c1nc[nH]c1C(=O)N1CCNCC1)C(=O)OCc1ccccc1	17.3%	4.4%	13.6%	5.9%	-1.3%	4.8%
COC(=O)Cc1ccc(NC(=S)N2CCN(c3ccc(F)cc3)CC2)cc1	-24.6%	-3.1%	9.0%	5.17µM*	11.6µM*	0.0%
CCCOc1ccc(CN(C(=O)c2nc(SC(C)C)ncc2Cl)C2CCS(=O)(=O)C2)cc1 (stereo unspecified)	-12.2%	-10.7%	/	14.6µM*	?	/
NC(=O)[C@H]1CC2(CC(c3cccc(NC(=O)CC(c4ccccc4)c4ccccc4)c3)=NO2)CN1C(=O)C(c1ccccc1)c1ccccc1 (stereo partly specified)	?	-8.7%	3.1%	?	18.4µM*	6.2%
CCC(=O)Nc1nnc(SCC(=O)Nc2cccc(Cl)c2)s1	2.3%	0.0%	2.2%	-21.2%	-11.2%	15.0%
CSc1cccc(CNC(=O)C2CCC(=O)N(CCc3ccccc3)C2)c1 (stereo unspecified)	-5.5%	-0.4%	0.1%	?	?	0.4%
O=C(CNS(=O)(=O)Cc1ccccc1)NNc1ccccc1	-3.3%	0.9%	4.11µM*	?	-16.1%	?
CC(C)(C)OC(=O)C[C@H]1C/C=C\C[C@@H](CC(=O)N(CCO)Cc2ccccc2)C(=O)N2CCC[C@H]2COC1=O	?	-23.6%	-2.0%	?	18.4µM*	-3.7%
CC/C(=N/N=C(/CC)c1ccc(O)cc1)c1ccc(O)cc1	7.7%	3.9%	-2.4%	8.2µM*	14.6µM*	4.1%
Cc1sc2nc(-c3ccc(Br)cc3)oc(=O)c2c1C	-3.2%	-0.7%	1.2%	-6.9%	-2.8%	17.5%
CCOC(=O)c1cc2c(=O)n3ccccc3nc2n(CCCOC)c1=NC(=O)c1c(-c2ccccc2Cl)noc1C	-21.5%	-6.8%	/	4.5%	-1.3%	/
COc1ccccc1CCC(=O)Nc1cc(S(=O)(=O)N2CCCCC2)ccc1N1CCN(C)CC1	11.5%	-12.4%	6.0%	20.6µM*	?	3.3%
CCN1CCc2nc(N)oc2CC1	1.3%	-11.8%	10.9%	1.9%	-7.8%	?
CC(=O)c1ccc(-c2nc3ccccc3n2C)o1	-8.9%	-37.7%	-4.6%	?	?	-0.4%
O=C(CN1C(=O)C2(SCC(=O)N2c2cccc(Cl)c2)c2ccccc21)NC1CCCCC1 (stereo unspecified)	-4.4%	-1.3%	/	18.4µM*	16.4µM*	/
CCC(=O)NC(=S)Nc1ccc(NC(=O)COc2ccc(Cl)cc2Cl)cc1	?	-16.5%	-6.1%	8.2µM*	16.4µM*	-10.9%
COc1ccc(NC2=C(c3ccccc3)C(=O)c3ccccc32)cc1Cl	-8.9%	-38.4%	/	?	?	/
Cc1ccc(CSCCNS(=O)(=O)c2ccccc2)cc1	0.0%	-28.7%	-3.1%	29.1µM*	-23.1%	-5.2%
COc1cc2c(cc1OC)C(c1ccccc1)N(C(=O)c1ccco1)CC2 (stereo unspecified)	-3.6%	1.1%	-9.8%	20.6µM*	20.6µM*	-6.0%
COc1ccc(NC(=O)c2ccc3c(c2)NC(=O)CS3)cc1S(=O)(=O)Nc1ccc(Br)cc1	-45.2%	-9.0%	-18.9%	29.1µM*	?	-0.7%
COc1ccc2nc(C)cc(Nc3ccccc3O)c2c1	?	-25.8%	-7.9%	?	23.1µM*	-9.8%
O=C(Nc1ccc2oc(-c3cccnc3)nc2c1)c1ccc(-c2ccc(OC(F)(F)F)cc2)o1	0.6%	5.0%	/	20.6µM*	?	/
SMILES	TGFb SMAD3 inh	HepG2 tox	HT1080 IDH1KD tx	DT40 TDP1 no CPT	DT40 TDP1 CPT	HT1080-NT tox
Cc1cccc(C(=O)OCC(=O)c2c(N)n(CC(C)C)c(=O)n(C)c2=O)c1[N+](=O)[O-]	-10.1%	-7.2%	-5.3%	18.4µM*	?	-9.0%
O=C(CCCSc1ccc(Cl)cc1)Nc1ccccc1O	?	-29.6%	-6.7%	?	5.6%	-19.5%
CC1CN(S(=O)(=O)c2cccc(C(=O)Nc3ccc(S(=O)(=O)Nc4ncccn4)cc3)c2)CC(C)O1 (stereo unspecified)	0.4%	4.4%	13.2%	-7.9%	-5.7%	22.8%
O=C(O)C#CC(=O)O	?	-19.9%	/	-2.4%	-0.2%	/
CCCCC1C(=O)CC[C@H]2[C@@H]1CC(=O)[C@@H]2C/C=C\CCCC(=O)O (stereo partly specified)	7.2%	-11.9%	?	20.6µM*	?	?
CCCCCCCCCCCCCCCC(=O)NCCc1c[nH]c2ccccc12	-3.0%	-3.3%	4.9%	-11.1%	-3.4%	1.0%
CCN1C(=O)c2ccccc2Sc2ccc(NC(C)=O)cc21	-15.0%	-2.5%	/	-2.0%	0.6%	/
N#C/C(=C\Nc1ccc2cn[nH]c2c1)c1nc(-c2ccccc2)cs1	0.0%	-13.7%	?	16.4µM*	?	?
Cc1ccc(-n2nc3c(N4CCC(C(=O)NCCc5ccccc5C)CC4)nnc(C)c3c2C)cc1	4.47µM*!	3.8%	-4.4%	5.8µM*	16.4µM*	-7.4%
Cc1cc(N2CCCCC2)nc2ccc(NC(=O)/C=C/c3ccccc3OC(C)C)cc12	17.2%	4.3%	/	10.3µM*	7.31µM*	/
CCOC(=O)c1cccc(NS(=O)(=O)c2ccc(-c3cnc(C4CC4)o3)cc2)c1	?	-22.3%	/	2.59µM*	2.31µM*	/
c1ccc2c(c1)oc1c(Nc3ccc4c(c3)OCO4)ncnc12	-2.1%	13.1%	?	-20.6%	-22.1%	?
